TSHR antag: antagonists of human thyroid stimulating hormone receptor; hit rate 0.2% among 330,000; TSHR-expressing cells, TSH-stimulated cAMP HTRF, 2 h; hits give low values; activity change, negative = inhibition, % at 11.5 µM;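 active = activity change below a set negative limit, meaning inhibition stronger than a set level, cut at about -70% in these data; inconclusive = activity change between two set negative limits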
Target sequence (P16473 whole entry, looked up): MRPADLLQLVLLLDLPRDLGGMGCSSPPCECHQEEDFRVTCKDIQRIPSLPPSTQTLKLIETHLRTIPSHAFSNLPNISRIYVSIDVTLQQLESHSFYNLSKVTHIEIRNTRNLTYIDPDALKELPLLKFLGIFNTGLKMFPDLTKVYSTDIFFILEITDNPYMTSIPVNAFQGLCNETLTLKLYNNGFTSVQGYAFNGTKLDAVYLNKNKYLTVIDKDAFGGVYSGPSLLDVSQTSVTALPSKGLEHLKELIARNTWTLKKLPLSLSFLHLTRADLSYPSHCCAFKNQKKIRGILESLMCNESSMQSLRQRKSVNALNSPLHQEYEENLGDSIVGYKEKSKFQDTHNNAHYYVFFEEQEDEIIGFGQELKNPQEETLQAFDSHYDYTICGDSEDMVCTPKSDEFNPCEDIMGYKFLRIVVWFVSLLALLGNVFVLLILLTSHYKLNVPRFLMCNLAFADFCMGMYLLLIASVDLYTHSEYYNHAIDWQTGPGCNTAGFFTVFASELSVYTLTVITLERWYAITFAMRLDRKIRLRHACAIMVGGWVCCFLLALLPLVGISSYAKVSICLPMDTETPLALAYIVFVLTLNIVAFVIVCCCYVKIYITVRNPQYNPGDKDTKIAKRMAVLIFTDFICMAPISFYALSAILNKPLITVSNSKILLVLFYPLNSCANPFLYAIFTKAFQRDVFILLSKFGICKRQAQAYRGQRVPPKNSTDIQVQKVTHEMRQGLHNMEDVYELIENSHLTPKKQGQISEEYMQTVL
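Freshly harvested TSHR cells receive pin-tooled compound, then EC80 TSH at 4nM final. After 2 hours at 37 deg C, antibody in lysis buffer and cAMP-d2 are added; 30 minutes at ambient temperature precede the HTRF read.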
RORgamma inh: blocks mouse ROR gamma transcriptional activity; P51450; Drosophila S2 Gal4-RORgamma UAS-luciferase reporter, 20 h; Potency, µM (series often up to 53.6 µM), for inactives: top-dose activity change, negative = inhibition, usual class: inhibitors; hit rate 5.4% among 310,000; AID 2551; also: potency is read from the fitted curve at half-maximal effect; nearly all actives have a fitted effect of over 60% in size
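Luminescence from a UAS-regulated Photinus luciferase reporter in stably transfected Drosophila Schneider cells is measured; decreased signal marks ROR gamma inhibition. Fusion expression is induced by 700 uM copper sulfate for 20 hr.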
Coupling enz: coupling enzyme interference in Giardia aldolase counter-screen | coupling enzyme system counterscreen, AmpLite Red fluorescence | activity change, negative = inhibition, % at 58.2 µM, hits read low | hit rate 0.67% among 290,000 | AID 2472; in the data active = activity change below about -30%
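First, compound is pin-transferred into glyceraldehyde-3-phosphate coupling-enzyme reagent at 57.5 uM final and held 10 min at RT. Next, substrate, coupling system and AmpLite Red are added. After 20 min RT, fluorescence (525/598 nm) is read.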
ELG1 repair inh: blocks ELG1-dependent DNA repair in HEK293T cells | HEK293T ELG1-luciferase reporter, luminescence, 16 h; DNA damage induced by 5-fluorouridine | Potency, µM (titrated, usually from 46.1 µM), without a hit: at the highest dose activity change, negative = inhibition, actives largely listed as inhibitors | hit rate 2.3% among 330,000; also: potency is read from the fitted curve at half-maximal effect; nearly all actives have a fitted effect of over 55% in size
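Cells (2,000 per well) received 5-fluorouridine plus test compound or DMSO and were incubated 16 hr at 37 °C, 5% CO2. Luciferase activity was read by luminescence 30 min after ONE-Glo addition; signal suppression marked inhibition of damage-induced ELG1 function.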
Gal4-VP16 FLuc: Gal4-VP16 reporter inhibition counter-screen. Drosophila S2 Gal4-VP16 UAS-luciferase, luminescence, 20 h. Potency, µM (top dose mostly 53.6 µM), for the others: at the top dose activity, negative = inhibition, usual class: inhibitors. hit rate 3.5% among 310,000. AID 2546;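 also: Gal4-VP16 expression switched on by copper sulfate through the metallothionein promoter; potency is read from the fitted curve at half-maximal effect; nearly all actives have a fitted effect of over 50% in size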
The depositor's hits bear a star; u = inconclusive; x = no result shown; [ ] = remark or other dose. Shown are actives, neighbours in structure and some others; about 8% of the full set was active somewhere. Unless noted, calls follow the shape of the dose curve; as a rule, active = well fitted curve in the direction sought with a large enough effect; inconclusive = small, poorly fitted or top-dose-only effect, or another doubt; inactive = no such curve, though single readings can be large; an effect the other way counts as inactive or inconclusive. % is scaled to controls: 0 for no effect and ±100 for the full control effect.

SMILES	TSHR antag	RORgamma inh	Coupling enz	ELG1 repair inh	Gal4-VP16 FLuc
Cc1ccc(NC(=O)c2ccc(=O)[nH]c2)cc1S(=O)(=O)N1CCCCCC1	-4	x	x	16µM*	x
COC(=O)c1[nH]c2cc(OC)ccc2c1NC(=O)c1c(F)cccc1F	-28	4%	0	3%	-11%
COc1cc(/C=C2\SC(=S)NC2=O)ccc1OS(=O)(=O)c1ccccc1	-74*	u	6	-15%	1%
C=CC[N+]1([C@H]2C[C@H]3[C@@H]4CC[C@H]5C[C@H](O)[C@@H](N6CCOCC6)C[C@]5(C)[C@H]4CC[C@]3(C)[C@H]2OC(C)=O)CCCC1	x	-23%	x	x	-1%
CCOc1cc(-c2n[nH]c(=S)n2Cc2ccccc2)ccc1OC(F)F	-6	x	x	7%	x
CCOC(=O)C1(Cc2ccc(Cl)cc2)CCN(C(C)Cc2ccc(O)c(OC)c2)CC1 (stereo unspecified)	-7	-12%	1	-1%	16µM*
NCCCC(N)CC(=O)NCC1NC(=O)C(CO)NC(=O)C(N)CNC(=O)C(C2CCN=C(N)N2)NC(=O)/C(=C/NC(N)=O)NC1=O (stereo unspecified)	x	28%	x	x	-2%
CC(C)=CCc1c(O)cc2occ(-c3ccc4c(c3)OCO4)c(=O)c2c1O	x	u	-2	x	14µM*
CCOC(=O)N1CCN(C(=O)COC(=O)c2ccc(Cl)nc2)CC1	22	x	x	5%	x
Cc1cccc(-n2ncc3c2CCCC3NC(=O)Cc2c(C)noc2C)c1C (stereo unspecified)	-9	20%	0	u	10µM*
COc1ncc2nc(-c3ccccc3)c(=O)n(C[C@H]3CCCO3)c2n1	x	-16%	2	x	-1%
COc1cccc(N2CCN(C(=O)c3cc(C)oc3C)CC2)c1	-1	x	x	-11%	x
CCOc1ccc(/C(CCC(=O)O)=N/NC(=S)NCCc2ccccc2)cc1	-4	7.9µM*	10	-7%	u
CCC1CCCCN1C(=O)COc1c(Br)cc(Br)c2cccnc12 (stereo unspecified)	-4	13µM*	5	u	u
O=C(COC(=O)c1ccc(Cl)nc1)Nc1ccc2c(c1)OCCO2	-7	x	x	22%	x
COc1ccc(-c2csc3ncnc(N4CCN(c5ccccc5[N+](=O)[O-])CC4)c23)cc1	-15	14%	0	5.2µM*	-4%
CNC(=S)N/N=C(\C)c1ccc2c(c1)OCCO2	-5	2.8µM*	1	u	8.9µM*
N#CCCN(Cc1cccnc1)C(=S)NC(=O)c1ccccc1	0	x	x	7%	x
NCCC[C@@H](CC(=O)N[C@@H]1CCNC[C@H]1C(=O)N[C@H](CC(=O)N[C@@H](CCC(=O)O)CC(=O)O)Cc1ccccc1)NC(=O)C[C@H](CO)NC(=O)[C@@H]1CNCC[C@H]1N	x	10%	-6	x	3%
O=C(CNC(=O)c1ccccc1Br)N/N=C/c1cccs1	4	0%	-3	7%	1%
CN(c1ccccc1)S(=O)(=O)c1cccc(C(=O)Nc2ccc(N3CCOCC3)cc2)c1	-22	x	x	18µM*	x
CC1CCC(C(C)C)C(OC(=O)COC(=O)c2cccn2C)C1 (stereo unspecified)	-22	13%[10 µM]	-2	-27%	2%
C[C@@]12C(=O)N(CC3CC3)CC(=O)N1[C@H](C1CC1)[C@@H]1C(=O)N(c3ccccc3)C(=O)[C@@H]12	-6	-32%	1	-10%	-1%
CCOC(=O)CSc1ccc(S(=O)(=O)N2CCCCC2)cc1[N+](=O)[O-]	1	12%	-1	0%	-6%
COc1ccc(-c2csc(Nc3ncccn3)n2)cc1C	4	16%	2	u	-6%
SMILES	TSHR antag	RORgamma inh	Coupling enz	ELG1 repair inh	Gal4-VP16 FLuc
CCOC(=O)c1ccc(NC(=S)N2CCN(CCN=CC3=C(O)CC(C)(C)CC3=O)CC2)cc1	31	13µM*	-2	6%	u
CCOC(=O)[C@@H]1[C@H]2COc3ccc(Br)cc3[C@@H]2N2C(=O)N(c3ccc(C(F)(F)F)cc3)C(=O)[C@@]12C	0	-22%	-8	-21%	-1%
Cc1ccc2c(CN3CCN(S(=O)(=O)c4ccc5c(c4)OCCO5)CC3)cc(=O)oc2c1C	u	7%	0	15µM*	-2%
CNc1ccc(Br)cc(C(=O)/C=C/c2cc(OC)ccc2OC)c1=O	-20	3%	0	u	-19%
O=C(CSc1nc2ccccc2o1)Nc1cc(C(F)(F)F)ccc1N1CCOCC1	4	3%	-1	-17%	-1%
Cc1cccc(NNC(=S)Nc2c(C)cccc2C)c1	-4	4µM*	0	-14%	3.2µM*
CCOC(=O)Cc1csc(NC(=O)c2cc3c(s2)CCCC3)n1	-14	-42%	0	15%	-24%
Cc1ccc(S(=O)(=O)N(CCC(=O)NCc2ccc(S(N)(=O)=O)cc2)c2ccccc2)cc1	-2	x	x	2%	x
CC(=O)N1CCN(c2ccc(NC(=O)COc3ccc(Cl)cc3Cl)cc2)CC1	-13	8%	0	9.2µM*	1%
O=S(=O)(c1ccc(F)c(F)c1)N1CCN(c2ccccn2)CC1	-2	-27%	3	-3%	-8%
CCC[C@@H](CN[C@@H](CNC)C(C)C)NCCCCc1ccccc1	6	-19%	-1	u	0%
CC(C)(C)n1nnnc1C(c1ccc(F)cc1)N(Cc1ccc(F)cc1)Cc1ccco1 (stereo unspecified)	-4	11µM*	-2	6%	-11%[0.365 µM]
C/C(=N\Nc1nc(C)cc(-c2ccccc2)n1)c1ccccc1	15	3.5µM*	3	u	5µM*
COc1ccc(-c2cc(N)n(S(=O)(=O)c3ccc(F)cc3)n2)cc1OC	-29	-20%	0	5.8µM*	u
FC(F)(F)c1cccc(NC(=S)NC(c2ccccc2)c2ccccc2)c1	-17	7.1µM*	-1	-17%	6.3µM*
COc1cc(OC)nc(/N=C/NO)n1	1	7%	1	-2%	0%
CC1CCc2c(sc3nc(CN4CCOCC4)nc(N4CCc5ccccc5C4)c23)C1 (stereo unspecified)	-5	-78%	-1	u	u
Cc1c(C(=O)Nc2ccccc2N2CCN(C)CC2)oc2ccc(F)cc12	-7	x	x	20%	x
COc1ccc(C(=O)/C(=C/c2cccs2)c2nc3ccccc3o2)cc1	-10	3.2µM*	-3	u	u
CC1(C)Cc2c(sc3[nH]c(=S)n(Cc4ccco4)c(=O)c23)CO1	10	1µM*	11	0%	1.4µM*
NC1=NC(=O)C(Cc2ccc(OC(F)(F)F)cc2)S1 (stereo unspecified)	-8	36%	-1	5%	-9%
S=C(NC1CCCCCC1)NC1CCCC1	-5	1.6µM*	5	u	10µM*

Screening results: PubChem, National Center for Advancing Translational Sciences (NCATS)
